Source: the supplement of paper PMC3334620
In all, about 33,000 sequences were measured (“E-score (-0.5 to 0.5)”: median about -0.043, highest 2% from about 0.37 on). Shown is part of a subset that was picked to be rich in the highest values.

Target: T1, Upc2 (UniProt Q12151)
T1 sequence: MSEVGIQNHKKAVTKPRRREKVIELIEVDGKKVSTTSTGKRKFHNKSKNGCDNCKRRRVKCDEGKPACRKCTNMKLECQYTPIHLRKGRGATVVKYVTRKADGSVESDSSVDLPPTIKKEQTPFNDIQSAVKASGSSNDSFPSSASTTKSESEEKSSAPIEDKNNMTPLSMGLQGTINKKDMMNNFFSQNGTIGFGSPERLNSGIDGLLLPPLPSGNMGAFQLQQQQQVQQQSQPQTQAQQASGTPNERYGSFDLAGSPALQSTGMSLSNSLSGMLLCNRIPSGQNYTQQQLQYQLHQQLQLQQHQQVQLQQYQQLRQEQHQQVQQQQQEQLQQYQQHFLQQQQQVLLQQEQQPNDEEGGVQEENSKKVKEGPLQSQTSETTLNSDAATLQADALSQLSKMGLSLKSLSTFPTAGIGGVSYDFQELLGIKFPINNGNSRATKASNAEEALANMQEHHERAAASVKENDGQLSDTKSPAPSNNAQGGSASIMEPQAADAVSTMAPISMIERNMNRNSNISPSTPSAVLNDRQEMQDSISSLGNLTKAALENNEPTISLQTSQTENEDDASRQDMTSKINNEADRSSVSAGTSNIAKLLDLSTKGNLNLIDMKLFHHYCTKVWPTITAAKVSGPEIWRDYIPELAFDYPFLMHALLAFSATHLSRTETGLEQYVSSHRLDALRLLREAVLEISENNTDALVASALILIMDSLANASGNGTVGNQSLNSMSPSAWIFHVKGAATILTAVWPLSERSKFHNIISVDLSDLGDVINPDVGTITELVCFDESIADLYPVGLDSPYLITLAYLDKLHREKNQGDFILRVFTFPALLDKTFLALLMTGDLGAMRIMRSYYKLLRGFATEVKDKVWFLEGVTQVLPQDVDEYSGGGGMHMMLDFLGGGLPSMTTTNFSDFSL
Assay: PBM E-score (8-mer binding enrichment) (E-score (-0.5 to 0.5)); higher = stronger / more preferred TF binding
Conditions: protein concentration: 200 nM; construct: GST-full length
In short: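 The E-score, a modified Wilcoxon-Mann-Whitney statistic, was computed by the Universal PBM Analysis Suite for every ungapped eight-base word pooled with its reverse complement. Scans behind it were normalised with masliner after bound GST-tagged yeast transcription factors were detected with fluorescent anti-GST. The proteins, at about 100-200 nM, had been applied to universal all-10-mer Agilent arrays made double-stranded by primer extension.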

Compared with CACGAGGG, AACGAGGG is higher in “PBM E-score” value: 0.114 for the first, 0.43 for the second.

Going from AGGGTGAC to ACCCTGGA, the “PBM E-score” value rises from -0.128 to -0.0506.

First: CGGACGAC
Second: AGTACGCG
The “PBM E-score” value of the first is lower: -0.21 for the first, 0.189 for the second.

Compared with GGGACGAC, AGTACGCA is higher in “PBM E-score” value: -0.244 for the first, -0.0414 for the second.

Going from CGTACGCC to CGTACGAC, the “PBM E-score” value rises from 0.312 to 0.449.

Going from GGTACGAC to AGTACGAG, the “PBM E-score” value falls from 0.475 to 0.428.

Going from AGTACGAA to AGTACGTA, the “PBM E-score” value falls from 0.384 to 0.27.

Going from GGTACTAC to AGTACGTG, the “PBM E-score” value falls from 0.0298 to 0.0272.

Compared with CGAAGCAC, CAGCACGG is lower in “PBM E-score” value: -0.0203 for the first, -0.256 for the second.

First: ATAGGCGG
Second: AGCAAGTC
The “PBM E-score” value of the first is higher: -0.0532 for the first, -0.148 for the second.

Going from AAAGCAGT to GATGGGAC, the “PBM E-score” value rises from -0.125 to -0.0558.

First: CCTAGATA
Second: AGTACGAT
The “PBM E-score” value of the first is lower: -0.0107 for the first, 0.345 for the second.

Going from ATTACGAC to GGTACGAA, the “PBM E-score” value rises from 0.348 to 0.459.

First: CCTACGAG
Second: ATTACGAG
The “PBM E-score” value of the first is lower: 0.341 for the first, 0.378 for the second.

Going from ATTACGTG to GGTACGTA, the “PBM E-score” value rises from -0.118 to 0.313.

Compared with GGTACGCA, AGTACGAC is higher in “PBM E-score” value: 0.252 for the first, 0.409 for the second.

Going from CGTACGAG to CGGACGAG, the “PBM E-score” value falls from 0.465 to -0.165.

First: AGTACGCC
Second: ACCACGTG
The “PBM E-score” value of the first is lower: -0.0728 for the first, 0.0941 for the second.

First: GAAGAAAC
Second: TAATTGGA
The “PBM E-score” value of the first is higher: 0.0334 for the first, -0.00998 for the second.

First: AACTCCAC
Second: CAGTTTCA
The “PBM E-score” value of the first is higher: 0.00868 for the first, -0.223 for the second.

First: CGCGAGAA
Second: CAGGTGAG
The “PBM E-score” value of the first is higher: 0.0746 for the first, -0.277 for the second.

First: CATGGCTC
Second: AAGGTAAT
The “PBM E-score” value of the first is lower: -0.0993 for the first, 0.0547 for the second.

First: CGTACGCA
Second: TGTACGAA
The “PBM E-score” value of the first is lower: 0.345 for the first, 0.479 for the second.

Compared with CGTACGAA, TGTACAAA is lower in “PBM E-score” value: 0.444 for the first, 0.0122 for the second.

Compared with CGTACGTA, TGCACGAA is lower in “PBM E-score” value: 0.364 for the first, 0.145 for the second.

First: CATATTCA
Second: GCTTCACA
The “PBM E-score” value of the first is higher: -0.0449 for the first, -0.124 for the second.

Compared with GTTCGTCA, ATTCGTAA is higher in “PBM E-score” value: -0.0278 for the first, 0.399 for the second.

First: GTTCGTAA
Second: ATTCGTGA
The “PBM E-score” value of the first is higher: 0.424 for the first, 0.0183 for the second.

Compared with ATTCGTAG, GTTCGTGA is lower in “PBM E-score” value: 0.285 for the first, 0.0858 for the second.

Compared with GGATGGTA, GCTAGCTA is lower in “PBM E-score” value: 0.0248 for the first, 0.0155 for the second.

First: ACGACCGC
Second: GTGAGAAC
The “PBM E-score” value of the first is higher: 0.359 for the first, -0.188 for the second.

Going from GCCAAACA to ACGTACAG, the “PBM E-score” value rises from -0.0676 to 0.3.

Compared with GCGTACAC, CCGTACAC is higher in “PBM E-score” value: 0.33 for the first, 0.382 for the second.

Going from CCGTACAG to CTGTACAG, the “PBM E-score” value falls from 0.418 to 0.158.

Compared with ACGTACAC, AAAAGACA is lower in “PBM E-score” value: 0.297 for the first, 0.0436 for the second.

Going from CCACAGAC to ATTAGCCG, the “PBM E-score” value rises from -0.169 to 0.0535.

First: GTGACCGA
Second: ATGTACCG
The “PBM E-score” value of the first is higher: 0.11 for the first, -0.03 for the second.

Compared with CTGTACAA, ATGTACGC is higher in “PBM E-score” value: 0.0214 for the first, 0.187 for the second.

Going from ATGTACTG to ATGTACGG, the “PBM E-score” value rises from -0.177 to 0.373.

Compared with ATGTACTA, CTGTACGA is higher in “PBM E-score” value: 0.0361 for the first, 0.488 for the second.

Compared with CTGTACGC, CTGTACTC is lower in “PBM E-score” value: 0.375 for the first, 0.00852 for the second.

First: CTGTACCA
Second: ATGTACGA
The “PBM E-score” value of the first is lower: -0.134 for the first, 0.472 for the second.

First: CTGTACAC
Second: GACTCTCA
The “PBM E-score” value of the first is higher: 0.152 for the first, -0.187 for the second.

Going from CAGAAAGA to CACATAGG, the “PBM E-score” value falls from -0.00388 to -0.207.

Compared with AAACCAAA, AAAGCATC is lower in “PBM E-score” value: 0.118 for the first, 0.0386 for the second.

Going from GTGTACTA to GTGTACGA, the “PBM E-score” value rises from 0.127 to 0.479.

First: GTGTACCA
Second: CAAGCCTA
The “PBM E-score” value of the first is higher: 0.0546 for the first, -0.0953 for the second.

Going from GACGACGC to GACGACGA, the “PBM E-score” value falls from 0.0643 to -0.00938.

First: ACCGACGT
Second: TACGACGA
The “PBM E-score” value of the first is lower: 0.238 for the first, 0.465 for the second.

First: ACCGACGG
Second: CACGACGG
The “PBM E-score” value of the first is lower: 0.108 for the first, 0.129 for the second.

Compared with CACGACGA, AACGACGC is higher in “PBM E-score” value: 0.126 for the first, 0.442 for the second.

Going from AACGACGG to AACGACGT, the “PBM E-score” value falls from 0.437 to 0.408.

Going from CACGACGC to AAGGACGT, the “PBM E-score” value falls from 0.0689 to 0.0675.

Going from GAGCTTGC to CTCTCTTC, the “PBM E-score” value falls from -0.231 to -0.29.

Compared with CTAAGTTC, CCAATGGC is lower in “PBM E-score” value: -0.0418 for the first, -0.226 for the second.

Compared with ATTCAAAA, CTCCACCC is lower in “PBM E-score” value: 0.0167 for the first, -0.189 for the second.

First: TAACTCGA
Second: GCTGAGAC
The “PBM E-score” value of the first is higher: 0.109 for the first, -0.203 for the second.

Going from AATATCTG to AGCGACGA, the “PBM E-score” value rises from -0.124 to 0.185.

First: AACGACGA
Second: ATCGACGA
The “PBM E-score” value of the first is higher: 0.454 for the first, -0.0697 for the second.

Going from AACATACT to CGCATACC, the “PBM E-score” value rises from 0.0309 to 0.212.

Compared with CACATACG, AACATACC is lower in “PBM E-score” value: 0.401 for the first, 0.16 for the second.

Compared with AACATACG, ATCATACA is lower in “PBM E-score” value: 0.39 for the first, 0.0941 for the second.

First: CACATACC
Second: CGCATACA
The “PBM E-score” value of the first is lower: -0.12 for the first, 0.114 for the second.

Compared with ATCATACG, CACATACA is lower in “PBM E-score” value: 0.383 for the first, -0.107 for the second.

First: ATCATACC
Second: CGCATACG
The “PBM E-score” value of the first is lower: -0.02 for the first, 0.439 for the second.

Going from TGTAGGAA to AAGATGGG, the “PBM E-score” value falls from -0.0273 to -0.219.

Going from GATCCAGA to CTTAGCGC, the “PBM E-score” value rises from 0.0551 to 0.126.

First: GACCCCAA
Second: ACAAATCT
The “PBM E-score” value of the first is lower: -0.0347 for the first, 0.0248 for the second.

Going from ATCGGTCG to AAAGAAGG, the “PBM E-score” value falls from 0.197 to -0.138.

Compared with GCAGTATA, ATGTCTCA is lower in “PBM E-score” value: 0.219 for the first, -0.192 for the second.

Compared with ACATAGGC, ATCGTAAA is higher in “PBM E-score” value: -0.126 for the first, 0.448 for the second.

First: TGCGTAAA
Second: AACGTAAC
The “PBM E-score” value of the first is higher: 0.294 for the first, 0.245 for the second.

First: GTCGTAAA
Second: TCCGTAAA
The “PBM E-score” value of the first is higher: 0.477 for the first, 0.357 for the second.

First: ATCGTAAG
Second: ATCGTAAT
The “PBM E-score” value of the first is higher: 0.354 for the first, 0.287 for the second.

First: ATCGTAAC
Second: ACCGTAAC
The “PBM E-score” value of the first is higher: 0.372 for the first, 0.27 for the second.

First: TTCGTAAA
Second: GACGTAAA
The “PBM E-score” value of the first is higher: 0.459 for the first, 0.228 for the second.

First: GGCGTAAA
Second: GAGTAGGC
The “PBM E-score” value of the first is higher: 0.279 for the first, -0.18 for the second.

First: AGTCTACA
Second: AGAACACC
The “PBM E-score” value of the first is lower: -0.115 for the first, -0.039 for the second.

Compared with CCGAGTGA, CAATAAGG is lower in “PBM E-score” value: 0.102 for the first, -0.351 for the second.

Compared with CTCGTAAA, CACGTAAA is lower in “PBM E-score” value: 0.482 for the first, 0.253 for the second.

Going from CGCGTAAA to ACAGATTA, the “PBM E-score” value falls from 0.354 to -0.111.

Going from CATAGTAC to ACATTTTA, the “PBM E-score” value rises from 0.0276 to 0.187.

First: ACCGTCGA
Second: AACGTCGT
The “PBM E-score” value of the first is lower: -0.191 for the first, 0.38 for the second.

First: ACCGTCGC
Second: AACGTCGG
The “PBM E-score” value of the first is higher: 0.233 for the first, 0.176 for the second.

Compared with ACCGTCGT, AACGTCGA is lower in “PBM E-score” value: 0.394 for the first, 0.202 for the second.

Going from GCAATCTA to TAAGTAAA, the “PBM E-score” value rises from -0.0928 to -0.00508.
